Measurements as given in PubChem BioAssay AID624417 (National Center for Advancing Translational Sciences (NCATS), 2012).
Hit rate of the full screen: of about 410,000 compounds, about 6,400 (1.6%) were called active. About 20% were inconclusive and are not listed. Calls come from the whole dose curve; as a rule, active = well fitted inhibition curve with a large enough effect; inconclusive = small, poorly fitted or top-dose-only effect; inactive = no such curve, though single readings can be large or run the other way. What follows is part of a selection rich in actives, with near analogues and random picks from the rest.

Each compound was assayed against Glucagon-like peptide 1 receptor (Homo sapiens) (UniProt P43220) (assay: qHTS of GLP-1 Receptor Inverse Agonists (Inhibition Mode)). Conditions: HEK293 GLP-1R CRE-luciferase, luminescence, 24 h, GLP-1R form is constitutively active; series mostly up to 38.3 µM; activity change, negative = inhibition: at the top concentration.
How it was run: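 Constitutively active GLP-1R drives a cAMP-responsive luciferase in stably transfected HEK293 cells; test compounds are added after overnight (12 h) attachment and left 24 hr, and signal loss in luminescence marks inhibition.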
% is set by controls: 0 for no effect and ±100 for the full control effect; potency is the fitted concentration of half-maximal effect.
Note: nearly all actives have a fitted effect of over 55% in size.

Chain of Glucagon-like peptide 1 receptor (Homo sapiens) (P43220 whole entry, looked up): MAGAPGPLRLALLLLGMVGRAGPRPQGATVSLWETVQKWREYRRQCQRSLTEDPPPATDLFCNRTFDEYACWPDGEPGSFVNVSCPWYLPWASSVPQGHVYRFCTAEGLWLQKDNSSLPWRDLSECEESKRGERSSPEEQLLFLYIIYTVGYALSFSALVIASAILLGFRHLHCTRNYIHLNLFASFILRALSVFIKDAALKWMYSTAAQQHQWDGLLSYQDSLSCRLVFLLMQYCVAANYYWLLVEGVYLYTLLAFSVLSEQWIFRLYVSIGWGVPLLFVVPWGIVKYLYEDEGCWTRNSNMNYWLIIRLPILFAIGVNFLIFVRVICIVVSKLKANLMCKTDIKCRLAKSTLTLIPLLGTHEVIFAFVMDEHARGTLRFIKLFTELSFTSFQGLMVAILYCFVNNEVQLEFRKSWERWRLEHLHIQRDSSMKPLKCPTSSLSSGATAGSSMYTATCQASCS

Compound	activity change, negative = inhibition	Potency
C[C@H](CO)N1C[C@H](C)[C@@H](CN(C)S(=O)(=O)c2ccc(Oc3ccccc3)cc2)OCc2cn(nn2)CCCC1=O	30.7% (inactive)	
COCOCCn1cc(CN2CCS(=O)(=O)N(Cc3ccc(-c4cccc(N(C)C)c4)cc3)C(CC(C)C)C2=O)nn1 (stereo not drawn)	3.48% (inactive)	
CN(Cc1c(F)cccc1Cl)C(=O)COC(=O)Cn1cnc2ccccc2c1=O	8.86% (inactive)	
C[C@@H]1C(c2ccc(F)cc2)=NN(c2ccc(Br)cc2)[C@H]1C(=O)N1CCOC1=O		10 µM (active)
CCc1ccccc1NC(=S)Nc1cc(OC)c(NC(=O)C(C)C)cc1OC	-3.86% (inactive)	
CCc1nc2c(OCCOc3ccccc3)cccn2c1N(C)C(=O)c1ccccc1F	-23.8% (inactive)	
O=C1c2ccccc2C(=O)C1c1ccccc1F	12.5% (inactive)	
Cc1ccc(-c2noc(CSc3nnc(-c4ccc(Cl)cc4)n3C)n2)cc1	12.7% (inactive)	
O=C1NC[C@H](Cc2ccc(O)cc2)N(C[C@H]2CCCN2C[C@H](Cc2ccccc2)N2C[C@H](Cc3ccccc3)N(CCc3ccccc3)C(=O)C2=O)C1=O	9.65% (inactive)	
Cc1ccc(S(=O)(=O)NCCC(=O)Nc2cccc(S(N)(=O)=O)c2)cc1C	8.4% (inactive)	
Clc1ccc(-c2cccc3nccn23)cc1	13% (inactive)	
CCCCN1C(=O)C(CC(=O)NCc2cccs2)CC(C(=O)N2CCOCC2)=C1C (stereo not drawn)	10.4% (inactive)	
NS(=O)(=O)c1cccc(NC(=O)CSc2nc3ccccc3n2-c2ccccc2)c1	33.1% [at 7.66 µM] (inactive)	
OC[C@H]1O[C@@H](c2nc(-c3nc(-c4ccc(F)cc4)no3)cs2)[C@H](O)[C@@H](O)[C@H]1O	0.715% (inactive)	
Cc1cc(=O)c2ccc(NC(=O)c3ccccc3)cc2[nH]1	21.1% (inactive)	
O=C(NC1CCCC1)C1CCN(C(=O)Nc2cccc(Cl)c2)CC1	-7.43% (inactive)	
Cc1ccc(OCc2nnc(SC3CCc4ccccc4C3=O)n2C)cc1 (stereo not drawn)		7.08 µM (active)
CC1=C(C(=O)N2CCOCC2)CC(CC(=O)NCCCN(C)C)C(=O)N1Cc1ccc(C(C)(C)C)cc1 (stereo not drawn)	23% (inactive)	
c1ccc(-c2csc(N3CCc4ccccc4C3)n2)cc1	3.39% (inactive)	
CCOC(=O)CSc1nc(N2CCOCC2)c2c(c1C#N)CC(C(C)C)OC2 (stereo not drawn)		2.24 µM (active)
O=C(CN1CCN(Cc2ccc(Cl)cc2)C1=O)NCc1ccc(F)cc1	-5.81% (inactive)	

Compound	activity change, negative = inhibition	Potency
Cc1ccc(Oc2nc(-c3ccccn3)nc3ccccc23)cc1		5.01 µM (active)
O=S1(=O)CC(N2CCN(c3ccccn3)CC2)CN1Cc1ccc(F)cc1 (stereo not drawn)	-6.64% (inactive)	
Cc1ccccc1NC(=O)Cc1nc(COC(=O)CNC(=O)c2ccc(Cl)cc2Cl)cs1	4.36% (inactive)	
O=C(Nc1ccc(Br)cc1)c1ccc(Br)c(S(=O)(=O)NCc2ccccc2)c1		10 µM (active)
O=C(CNS(=O)(=O)c1cccc(C(F)(F)F)c1)Nc1ccccc1F	-16.9% (inactive)	
COc1cc(Cl)c(C)cc1NC(=O)CSc1nnc(-c2ccco2)n1CC(C)C	-3.81% (inactive)	
Cc1ccc(F)cc1NC(=O)CSCc1c(C)noc1C	-3.47% (inactive)	
CC(C)(C)c1ccc(S(=O)(=O)NC(=O)C2(C)CCN2C(=O)CC2CC2)cc1 (stereo not drawn)	-9.62% (inactive)	
CC(=O)Nc1cnc(-c2ccc(O)cc2C)cn1	18.2% (inactive)	
C[C@H]1CN([C@@H](C)CO)C(=O)c2cc(C3=CCCCC3)cnc2O[C@@H]1CN(C)C(=O)Cc1ccccc1	-17.6% (inactive)	
CC(C)(C)c1ccc(C(=O)NNC(=O)Cc2ccccc2)cc1	-24.5% (inactive)	
CC(=O)Oc1cc2c(C(=O)NCCN3CCOCC3)c(C)oc2c2ccccc12		10 µM (active)
CCCNC(=O)C1(C)CCN1C(=O)Cc1ccc(-c2ccccc2)cc1 (stereo not drawn)	-12.2% (inactive)	
COc1ccccc1NS(=O)(=O)c1ccc(C)c(C(=O)NCC(c2ccco2)N(C)C)c1 (stereo not drawn)	14.3% (inactive)	
Cc1[nH]c2ccccc2c1C(=O)c1cc([C@H](NC(=O)OC(C)(C)C)C(C)C)sc1N		10 µM (active)
O=C(CSc1ccc(-c2ccc(Br)cc2)nn1)NCC1CCCO1 (stereo not drawn)	-7.03% (inactive)	
CC(NC(=O)CN1CCN(Cc2ccc(Cl)cc2)C1=O)c1ccc2c(c1)OCCO2 (stereo not drawn)	-23.5% (inactive)	
COc1cc2c(cc1OC)C(Nc1ccc(S(N)(=O)=O)cc1)=NC(C)(C)C2	120% (inactive)	
C=CCOC(=O)C1=C(C)NC(C)=C(C(=O)OCC=C)C1c1cccs1		10 µM (active)
CN1CCN(c2ccncc2S(=O)(=O)N2CCCC2)CC1	14% (inactive)	
O=C1c2ccccc2C(=O)N1Cc1cc(-c2ccccc2Cl)no1	9.44% (inactive)	

Compound	activity change, negative = inhibition	Potency
CCOC(=O)C1CCc2nc3ccccc3c(=O)n21 (stereo not drawn)	1.08% (inactive)	
Cc1ccc(NC(=O)CCNS(=O)(=O)c2ccc3c(c2)oc(=O)n3C)cc1C	-9.48% (inactive)	
COc1ccc(CCNC(=O)Nc2ccc3c(c2)c(=O)n(C)n3C)cc1OC	8% (inactive)	
COC(=O)Nc1nc2ccc(Sc3ccccc3)cc2[nH]1		1.12 µM (active)
COC(=O)c1ccc2nc(-c3cccc(Br)c3)c(Cc3ccc(OC)cc3C)n2c1	-12% (inactive)	
Cc1ccc2cccc([N+](=O)[O-])c2n1	8.75% (inactive)	
CCOC(=O)C1=CC[C@@H](c2ccncc2)N(S(=O)(=O)c2ccc(C)cc2)C1	-10.5% (inactive)	
CC1Cc2ccccc2N1S(=O)(=O)c1cccc(C(=O)NCC(c2ccco2)N2CCCC2)c1 (stereo not drawn)		10 µM (active)
CCOc1ccc(NC(=O)c2cn(C3CCCCC3)c(=O)c3c2c2ccccc2n3C)cc1	6.66% (inactive)	
COC(=O)c1ccc2c(c1)S(=O)(=O)NC2C (stereo not drawn)	5.42% (inactive)	
O=C1[C@H]2[C@@H](c3ccc(C(F)(F)F)cc3)N[C@]3(CCCN(Cc4ccc(Cl)cc4)C3=O)[C@H]2C(=O)N1Cc1ccccc1		4.47 µM (active)
CCc1cccc(C)c1N1C(=O)CN(Cc2ccccc2)C1=S		5.62 µM (active)
COc1ccc(NC(=O)CN2C(=O)C(c3ccccc3)=NC23CCCCCC3)cc1OC	-8.64% (inactive)	
CN(Cc1ccccc1F)c1cc2c(c3c1ccn3C)C1CCC2O1 (stereo not drawn)	-30.3% (inactive)	
CCCNC(=S)N1CCC(NC(=O)c2ccc(OC)cc2)CC1	2.99% (inactive)	
COc1ccc(NC(=O)[C@H](NC(=O)[C@@H]2Cc3ccccc3CN2)c2ccccc2)cc1	-22.4% (inactive)	
O=[N+]([O-])c1ccc(CN2CC(N3CCC(c4ccccc4)CC3)CS2(=O)=O)cc1 (stereo not drawn)	-15.4% (inactive)	
O=S1(=O)CC(N2CCN(Cc3ccccc3F)CC2)CN1Cc1cn(Cc2ccccc2)nn1 (stereo not drawn)	0.366% (inactive)	
CN(C)CCN1CCN(c2cc(-c3cccc(Cl)c3)nc3ccnn23)CC1	-14.7% (inactive)	
CC(NC(=O)CCc1cn(Cc2ccccc2Cl)c2ccccc12)c1ccccc1 (stereo not drawn)	-8.72% (inactive)	
Cc1cc(Br)cn2c(Cc3ccsc3)c(-c3ccc(C#N)cc3)nc12	-7.25% (inactive)	
